According to PubChem BioAssay AID1851 (National Center for Advancing Translational Sciences (NCATS), 2009):
The whole screen tested about 16,000 compounds, of which about 5,700 (36%) were called active. Roughly 24% stayed inconclusive and do not appear here. Calls come from the whole dose curve; as a rule, active = well fitted curve in the direction sought with a large enough effect; inconclusive = small, poorly fitted or top-dose-only effect, or effect the other way; inactive = no such curve, though single readings can be large or run the other way. The list shows a part of the results.
% is set by controls: 0 for no effect and ±100 for the full control effect.

Each compound was assayed against Cytochrome P450 1A2 (Homo sapiens) (UniProt P05177) (assay: Cytochrome panel assay with activity outcomes). Conditions: recombinant CYP, pro-luciferin dealkylation, luminescence, p450-cyp1a2; series mostly up to 57.1 µM.
Chain of Cytochrome P450 1A2 (Homo sapiens) (P05177 whole entry, looked up): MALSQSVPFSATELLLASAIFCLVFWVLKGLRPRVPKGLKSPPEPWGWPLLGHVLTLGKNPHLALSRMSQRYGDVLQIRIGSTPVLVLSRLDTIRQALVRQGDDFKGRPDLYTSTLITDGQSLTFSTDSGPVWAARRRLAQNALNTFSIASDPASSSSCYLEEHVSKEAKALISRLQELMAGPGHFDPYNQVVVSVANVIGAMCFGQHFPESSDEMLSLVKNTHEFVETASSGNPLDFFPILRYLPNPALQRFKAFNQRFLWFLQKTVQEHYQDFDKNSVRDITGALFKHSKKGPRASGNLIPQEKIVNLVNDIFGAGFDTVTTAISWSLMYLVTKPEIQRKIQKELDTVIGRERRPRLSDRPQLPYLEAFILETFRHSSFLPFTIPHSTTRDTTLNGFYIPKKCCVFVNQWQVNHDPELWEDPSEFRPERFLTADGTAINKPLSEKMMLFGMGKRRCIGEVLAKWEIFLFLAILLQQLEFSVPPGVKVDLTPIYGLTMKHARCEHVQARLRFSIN
`COc1ccccc1C(=O)NN1C(=O)C2C3C=CC(O3)C2C1=O` (stereo not drawn) was tested, and the AC50 was “inactive”. For `O=C(O)C1CCN(c2ncnc3ccc(-c4ccccc4C(F)(F)F)cc23)CC1`, the AC50 was “inactive”. In the case of `CCN1CCN(C(=O)C2c3cc(OC)c(OC)cc3C(=O)N3CCc4ccccc4C23)CC1` (stereo not drawn), the AC50 is reported as “inactive”. With `CCNc1ncc2nc(-c3ccc(OC)cc3)c(=O)n(Cc3ccc(F)cc3)c2n1` the AC50 was “inactive”. `CC(C)c1cccc2c([Si](C)(C)C)c3c(nc12)-c1cccc(=O)n1C3` was tested, and the AC50 was 15800 nM (active). For `CN1C(=O)/C(=N\OC(=O)c2cccc3ccccc23)c2ccccc21`, the AC50 was 7080 nM (active). For `CN1CCC2(CC1)CCN(C(=O)c1ccncc1)CC2`, the AC50 was “inactive”. In the case of `COc1ccc(Nc2ncc(C(=O)N3CCN(Cc4ccccc4)CC3)c3ccccc23)cc1`, the AC50 is reported as “inactive”. With `COc1cccc(/C=N/NC(=O)c2cc(-c3cccn3C)n[nH]2)c1` the AC50 was 6310 nM (active). For `CC(C)c1cccc2cc3c(nc12)-c1cccc(=O)n1C3`, the AC50 was 501 nM (active). With `CC(C)NC(=O)N1CCCC2(CCN(C(=O)c3csnn3)CC2)C1` the AC50 was “inactive”. `N#Cc1ccc(C(c2nnnn2Cc2ccccc2)N2CCCC2)cc1` (stereo not drawn) was tested, and the AC50 was “inactive”. For `C#CCCCO/N=C1/C[C@@H](O)[C@@H](O)[C@@H]2[C@@H]3C(=O)N(Cc4ccccc4)C(=O)[C@H]3CC[C@@H]12`, the activity, negative = inhibition was 6.78% [at 11.4 µM] (inactive). In the case of `O=C(Nc1cccn2ncnc12)c1ccc(Cl)cc1Cl`, the AC50 is reported as “inactive”. For `CCc1c2c(nc3c(C(C)C)cccc13)-c1cccc(=O)n1C2`, the AC50 was 398 nM (active). In the case of `Cc1ccc(C(=O)N/N=C/c2sc(=O)n(Cc3cccc(C(=O)O)c3)c2Cl)cc1`, the AC50 is reported as “inactive”. `Cc1ccc2ccccc2c1CSc1nc(N)nc2c1ncn2CC(C)C` was tested, and the activity, negative = inhibition was -20.8% [at 2.29 µM] (inactive). For `CCn1c(=O)[nH]c2cc(Cl)c(Cl)cc21`, the AC50 was 251 nM (active). `CCC(C)N1C(=O)C2C(C(=O)Nc3cccc(OC)c3)C3C=CC2(O3)C1C(=O)NC1CCCCC1C` (stereo not drawn) was tested, and the AC50 was “inactive”. `COc1ccc2cc(CCC(C)=O)ccc2c1` was tested, and the AC50 was 398 nM (active). For `COC(=O)[C@@]1(Cc2ccccc2)[C@H]2c3cc(C(=O)N4CCCC4)n(Cc4ccc(OC)c(OC)c4)c3C[C@H]2CN1C(=O)c1ccccc1`, the AC50 was “inactive”. With `Cc1ccc(C)n1N1C(=O)/C(=C\c2ccc(Cl)cc2)SC1=S` the AC50 was 1580 nM (active). With `CC(=NCCN1CCN(C(=S)Nc2ccccc2)CC1)C1=C(O)CC(C)(C)CC1=O` the AC50 was “inactive”. For `C[C@@]12C[C@H](O)[C@@H]3[C@H](CCC4=CC(=O)CC[C@]43C)[C@H]1CC[C@@H]2c1csc(N)n1`, the activity, negative = inhibition was -9.78% [at 2.29 µM] (inactive). With `C=CCOc1ccc(CNC(C)(C)CO)cc1OC` the AC50 was “inactive”. With `O=C(CN1CCN(c2ccc(Cl)cc2)CC1)Nc1cccc(F)c1` the AC50 was 12600 nM (active). For `COc1ccc2cc(C(=O)CCC(=O)O)ccc2c1`, the AC50 was 794 nM (active). With `Cc1c(C)c(C)c(CC2(C)CSC2)c(CC2(C)CSC2)c1C` the activity, negative = inhibition was -16.1% [at 11.4 µM] (inactive).
